{"source": "the supplement of paper PMC10105736", "test_in_all_cases": "MAPPIT interaction score (arbitrary units); higher = stronger binary interaction signal, active = hit call of the paper", "key": {"Cpr62Ba": {"biological_target": "Cpr62Ba", "conditions": "pair source set: RRS"}, "CycG": {"biological_target": "CycG", "conditions": "MAPPIT configuration: N-N; pair source set: Finley_Y2H"}, "c-cup": {"biological_target": "c-cup", "conditions": "MAPPIT configuration: N-N; pair source set: Finley_Y2H"}, "ix": {"biological_target": "ix", "conditions": "MAPPIT configuration: N-N; pair source set: Finley_Y2H"}, "Cyp1": {"biological_target": "Cyp1", "conditions": "pair source set: Lit-BM-16"}, "DIP1": {"biological_target": "DIP1", "conditions": "MAPPIT configuration: N-N; pair source set: screen_2"}, "kermit": {"biological_target": "kermit", "conditions": "MAPPIT configuration: N-N; pair source set: Curagen_high_conf"}, "shv": {"biological_target": "shv", "conditions": "MAPPIT configuration: N-N; pair source set: Curagen_high_conf"}, "Deaf1": {"biological_target": "Deaf1", "conditions": "MAPPIT configuration: N-N; pair source set: screen_1"}, "Dfd": {"biological_target": "Dfd", "conditions": "MAPPIT configuration: N-N; pair source set: Finley_Y2H"}, "Dhod": {"biological_target": "Dhod", "conditions": "MAPPIT configuration: N-N; pair source set: Curagen_high_conf"}, "cindr": {"biological_target": "cindr", "conditions": "MAPPIT configuration: N-N; pair source set: Lit-BM-16"}}, "note": "Values without a mark were called inactive.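 The calls were made as follows: active = MAPPIT score above the 99th percentile of random reference set scores in the same batch; inactive = at or below it.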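 Also: HEK293T cells with Epo stimulation, STAT-responsive firefly luciferase reporter, fold induction versus unstimulated cells divided by the larger fold induction of two negative controls lacking either bait or prey.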", "data": [{"binder": "Rad60 (protein) MSDDDCDIFSAARKRIPEIALPKNPYNLGNDSFSKEVDYDFIEDLPKKSTKTGKRKNPAATRKNPPKSQDDASPPKQAEHKAVEPEEDMRTERSLSPVSLLILEMEKKNGQQSDVEKHAKENDVGPVARRTRSSLNRSEMAPPPVSPTVEVPTQTKPKKRGQKKRTSLTTTTSNSASMEVSLPSIVGQNNEHISRRWTLAEVAARSKVVDSIDLVSAVAPRVEGFVNLDSEDEGEKEAPPVVEEENIFDNDNPTIEVALSWLGEIQIYKLRQHQKFKHLFKELASRNGIDENDITVDMYYNFVGPEDTPHSIGLKSFHTLTGHPTKSHNNNNVAAKIDYNPEALCRKPKKFQVKVQADKWKHPLVIPMKKTDNFKIIFIKCAEELNCDPRTIKLFFDGDLLDPNDTPNNQDMEGNEVIDLKIKA", "values": [{"measurement": "MAPPIT interaction score", "setting": "Cpr62Ba; MAPPIT configuration: N-C", "value": -0.181}, {"measurement": "MAPPIT interaction score", "setting": "Cpr62Ba; MAPPIT configuration: N-N", "value": 1.45}]}, {"binder": "mldr (protein) MYNLRLLRNLLPIAGHAHPRWLASQHKRRPQPGSLPADRLDQLRSDLFERRHELSGAEWTEVRRSLVDGYKHINGHNVDAVILGVCSAPNQLSLAKSYVEFLRSRGSKPNAATLGRLLRVYNAAYHERPLSEAEQSEILQICRSLQAEHETLDASSCENVIHGLVATSGDDWQRGLPLLEMMKVTSTPSVAAYSALAEKAFSVATPEQELAWRLLEEMATARKPPKCEVYLALLNRLANETAQLPAQLSLLLQFLERHEILVSQRVAIRLQELSSQVPQLLHTRTTHLGGLGKCQSCQQHLQPVAISDEEFRQLSECFLERVLIRRDVFQRSTPEEVARFKKFVEKTAPYDCVIDGLNVAYSTGTKKTPQQLAKLVATVVRHFREQDKRVLVLGREHMRNWSKQAMHYVHCNASLFLTSNLSHDDPFLLYATLRSGQETDFFSRDLMRSHAFHLGTELKPIFRRWQQEHQFSLVTQTQTGQIIVKEPVRHRLCAHQVADTWHVPYCAQYTPHPTDSFEVPANWLCIQMKEQTIPATKTKTKTTR", "values": [{"measurement": "MAPPIT interaction score", "setting": "CycG", "value": -0.0303}, {"measurement": "MAPPIT interaction score", "setting": "c-cup", "value": -0.00733}, {"measurement": "MAPPIT interaction score", "setting": "ix", "value": 0.483}]}, {"binder": "Aladin (protein) MAALSNLKQCPPFSTLPDLALRHNHIPELERYPQINLNSELLANPAGQRYYGGQSFVSVNEGVLKRIARSFFNGGFWKTLEEARSPETREQAPLIAQAGDLIAQFLGLATGLRILPHTQQLSAERIAQFVETRDWLNSDVRYLAWNQHFFCLAVAGVDDVVRIYTKSSSATTATVLKSPSQTQITCMAWRPLCASEIVIGCRQGLCFWEVDSTLHLGRTNAPSEIFKYPNNLPITSMQWNKDGTQLATASIGDRSIIIWQPDTGMMQPLKRLGPPGSLLKWSPDNDWLFAATVDRVFRVWNCHQQWTTERWVCGPGGYVQTACWSPCGRFLLFVSSAEPILYRLQFVQQSLLSSSADEKEILPIADLNACSIDANRTLVGGPAQQLAWDPHGNYLVVTFKATNCIAVFRTFIQKFDLQISAAYYLSGETAAEHPSFICFQPLYEDNDRSVLTIAWSSGRIQYYAFD", "values": [{"measurement": "MAPPIT interaction score", "setting": "CycG", "value": -0.0444}]}, {"binder": "Eno (protein) MSWTASVFLRTSTTSMKFLRLRWPLPRIPQNKSANVAPRFRSKSAVSQLSSGFKFVQIRKSTCDSNEMTIKAIKARQIYDSRGNPTVEVDLTTELGLFRAAVPSGASTGVHEALELRDNDKANYHGKSVLKAVGHVNDTLGPELIKANLDVVDQASIDNFMIKLDGTENKSKFGANAILGVSLAVAKAGAAKKGVPLYKHIADLAGNKEIILPVPAFNVINGGSHAGNKLAMQEFMILPTGATSFTEAMKMGSEVYHHLKNVIKAKFGLDATAVGDEGGFAPNIQSNKEALNLISDAIAKAGYTGKIEIGMDVAASEFYKDGQYDLDFKNEKSDKSQWLPADKLANLYQEFIKDFPIVSIEDPFDQDHWEAWSNLTGCTDIQIVGDDLTVTNPKRIATAVEKKACNCLLLKVNQIGTVTESIAAHLLAKKNGWGTMVSHRSGETEDSFIGDLVVGLSTGQIKTGAPCRSERLAKYNQILRIEEEIGAGVKFAGKSFRKPQ", "values": [{"measurement": "MAPPIT interaction score", "setting": "Cyp1; MAPPIT configuration: N-C", "value": 0.69}, {"measurement": "MAPPIT interaction score", "setting": "Cyp1; MAPPIT configuration: N-N", "value": -0.102}]}, {"binder": "Mob4 (protein) MKMADGSTILRRNRPGTKSKDFCRWPDEPLEEMDSTLAVQQYIQQLIKRDPSNVELILTMPEAQDEGVWKYEHLRQFCMELNGLAVRLQKECSPSTCTQMTATDQWIFLCAAHKTPKECPAIDYTRHTLDGAACLLNSNKYFPSRVSIKESSVTKLGSVCRRVYRIFSHAYFHHRRIFDEFEAETYLCHRFTHFVTKYNLMSKENLIVPINVGENAAPGESEA", "values": [{"measurement": "MAPPIT interaction score", "setting": "DIP1", "value": 0.606}, {"measurement": "MAPPIT interaction score", "setting": "kermit", "value": 0.744}, {"measurement": "MAPPIT interaction score", "setting": "shv", "value": 0.755}]}, {"binder": "Clamp (protein) MEDLTKNIIFTNAINGQPATIQYQTADGTILKQPKIEGQKTEQQPTFYYTTNGNGGTVNLAQLATTDDNKTCYIAQPVGGYNYALVNGMPLNQGAALGIATVDAQGRIQIVNQNKPIAANTISNISFKCDVCSDMFPHLALLNAHKRMHTDGEQQQQQQHNAQAGGDSIAVVSAQGLVQAQNIIGNGQMGQIQIVSSDTLEPVQQSVMQQQQHESKASKCINCGSSMLQQSKRKGPKQVRCESCMQAEQTAQQQQQLFVAQDGQMAHPVQIISTTPQAQAQLQQIVAAQTGGTTPKREASSGSGHHPVKKRNSQQMTKCQKCNGSGVVLVGQHSHASHSGVGGSVKQSVTVKTENPSKPFSCNICGGLFSRYSSLWSHKKLHSGEKNYKCSICGLAFAKAVYLKNHARIHTGEKPYKCQTCGMQFSQSPHLKNHERTHSGERPYVCGVCDKGFARHATLWNHRRIHTGEKPYKCEICGSAFSQAAHLKNHAKVHSGEKPYKCEICSAAFADRFALKRHRGIHQKYGQTAPRQTSSDGMIVHKQEIPDMEDEAQQEVIIGGL", "values": [{"measurement": "MAPPIT interaction score", "setting": "Deaf1", "value": 0.235}]}, {"binder": "eIF3i (protein) MRPLMLQGHERSITQIKYNREGDLLFSCSKDQKPNVWYSLNGERLGTYDGHQGAVWCLDVDWESRKLITGAGDMTAKIWDVEYGTVIASIPTKSSVRTSNFSFSGNQAAYSTDKAMGQSCELFLIDVRNADSSLSEQEPTLRIPMTESKITSMLWGPLDETIITGHDNGNIAIWDIRKGQKVVDSGTDHSAGINDMQLSKDGTMFVTASKDTTAKLFDSESLMCLKTYKTERPVNSAAISPIMDHVVLGGGQDAMEVTTTSTKAGKFDSRFFHLIYEEEFARLKGHFGPINSLAFHPDGKSYASGGEDGFVRVQTFDSTYFENIFE", "values": [{"measurement": "MAPPIT interaction score", "setting": "Dfd", "value": 0.00823}]}, {"binder": "bsk (protein) MTTAQHQHYTVEVGDTNFTIHSRYINLRPIGSGAQGIVCAAYDTITQQNVAIKKLSRPFQNVTHAKRAYREFKLMKLVNHKNIIGLLNAFTPQRNLEEFQDVYLVMELMDANLCQVIQMDLDHDRMSYLLYQMLCGIKHLHSAGIIHRDLKPSNIVVKADCTLKILDFGLARTAGTTFMMTPYVVTRYYRAPEVILGMGYTENVDIWSVGCIMGEMIRGGVLFPGTDHIDQWNKIIEQLGTPSPSFMQRLQPTVRNYVENRPRYTGYSFDRLFPDGLFPNDNNQNSRRKASDARNLLSKMLVIDPEQRISVDEALKHEYINVWYDAEEVDAPAPEPYDHSVDEREHTVEQWKELIYEEVMDYEAHNTNNRTR", "values": [{"measurement": "MAPPIT interaction score", "setting": "Dhod", "value": 1.59}, {"measurement": "MAPPIT interaction score", "setting": "cindr", "value": 0.0365}]}]}
